Test results taken from PubChem BioAssay AID588405 (Sanford-Burnham Center for Chemical Genomics, 2011).
In all, about 360,000 compounds went through this assay and about 6,200 (1.7%) were called active.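 How the source made its calls: active means inhibition of at least 50% at 20 µM; inactive means the rest.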 Shown is part of a subset that was picked to be rich in actives.

Assay: inhibition of PEG-3 promoter activity – cell-based, HeLa, luciferase luminescence, primary screen (AID 588405)
Settings: HeLa PEG-Prom luciferase reporter, overnight, at 20 µM, hits give high values

| Compound | inhibition |
| --- | --- |
| Cc1cc2nc(-c3ccc(Cl)cc3)c(Cc3cccc(F)c3)n2c(C)c1Br | -7.74% (inactive) |
| CC1(C(=O)NS(=O)(=O)c2cccc(F)c2)CCN1C(=O)Cc1cc(F)ccc1F (configuration not stated) | 7.15% (inactive) |
| C/C(=N\NC(=O)c1ccccc1F)c1ccccn1 | -1.8% (inactive) |
| CCOC(=O)C1=C(C)OC(N)=C(C#N)C1c1cncc(-c2ccc(F)cc2)c1 (configuration not stated) | 101% (active) |
| CCn1cc(CN2CCC(C(=O)Nc3cccc(-c4cccc(Cl)c4)c3)CC2)cn1 | 54.4% (active) |
| Cc1nccn1-c1ccc(NC(=O)[C@H]2O[C@@H](n3cnc4c(N)ncnc43)[C@H](O)[C@@H]2O)cc1 | 7.92% (inactive) |
| CC1(C(=O)NS(=O)(=O)c2ccc3ccccc3c2)CCN1C(=O)C1(c2ccc(Cl)cc2)CCC1 (configuration not stated) | -9.9% (inactive) |
| Cc1ccccc1OCCC(=O)OCC(=O)NC(C)c1ccccc1 (configuration not stated) | -0.76% (inactive) |
| CC(OC(=O)CNC(=O)c1ccc(Cl)c([N+](=O)[O-])c1)C(=O)NCc1ccco1 (configuration not stated) | 3.12% (inactive) |
| Cc1nn(-c2ccccc2)c(Cl)c1/C=N/NC(=O)c1nn(C)cc1[N+](=O)[O-] | -116% (inactive) |
| Cc1ccsc1C(=O)OCC(=O)Nc1cccc(F)c1 | -227% (inactive) |
| COc1cc(OC)nc(N/N=C(\c2ccccc2)c2ccncc2)n1 | -16.6% (inactive) |
| C=CC(=O)Nc1ccc(Nc2ccnc(Nc3ccc(N4CCN(C)CC4)cc3)n2)cc1 | 20.3% (inactive) |
| COc1cc(/C=C2/C(=O)ON=C2C)ccc1OCc1ccccc1F | 66.5% (active) |
| CCC(C)(C)NC(=O)C(c1cccn1C)N(Cc1ccc(C)cc1)C(=O)Cn1nnc2ccccc21 (configuration not stated) | 5.59% (inactive) |
| Fc1cccc(Cc2c(-c3ccc(Cl)cc3)nc3ccc(Cl)cn23)c1 | -75.2% (inactive) |
| CCC(=O)N1CCCC1(C)C(=O)Nc1ccc2c(c1)CCN2C(C)=O (configuration not stated) | 4.54% (inactive) |
| Clc1ccc(-c2cc(C3CCNCC3)[nH]n2)c(Cl)c1 | 58.7% (active) |
| COc1cccc2c1C(=O)c1c(O)c3c(c(O)c1C2=O)CC(O)(C(C)=NNC(=O)c1ccc(Cl)c(Cl)c1)CC3OC1CC(N)C(O)C(C)O1 (configuration not stated) | 98.3% (active) |
| Cc1noc(C)c1COc1ccc(C(=O)NCCOc2ccccc2)cc1 | -115% (inactive) |
| Cc1ccccc1-c1nc(NC(C)C)nc2cc(-c3ccccc3)sc12 | 7.19% (inactive) |
| CCN(CC)CCCNC(=O)Cn1cnc2sc(C)c(S(=O)(=O)N3CCN(c4ncccn4)CC3)c2c1=O | -7.38% (inactive) |

| Compound | inhibition |
| --- | --- |
| CCOc1ccc2[nH]c(=O)c(CN(CCCO)S(=O)(=O)c3ccc(F)cc3)cc2c1 | 12.7% (inactive) |
| CC(O)c1ccc(OCCN(C)c2ccccn2)cc1 (configuration not stated) | -135% (inactive) |
| CC(=O)Nc1cccc(-c2ccnc3c2CC(C)(C(=O)NCc2ccccc2)O3)c1 (configuration not stated) | -22.6% (inactive) |
| CC(C)Cn1cc(-c2cncc3nccn23)cn1 | 5.62% (inactive) |
| O=C(c1ccc(F)cc1)n1c(=S)nc2ccccn21 | -101% (inactive) |
| Cc1ccc(Cc2c(-c3ccco3)nc3ccc(Cl)cn23)cc1 | 2.16% (inactive) |
| CCOC(=O)N1CCN(C(=O)c2n[nH]c(=O)c3ccccc23)CC1 | 6.99% (inactive) |
| CCn1c(/C=C/c2ccc([N+](=O)[O-])o2)nc2ccccc2c1=O | 93.3% (active) |
| CC1CN(S(=O)(=O)c2ccc(C(=O)Nc3sccc3C(N)=O)cc2)CC(C)O1 (configuration not stated) | 32.5% (inactive) |
| Cc1nc2scc(-c3cccs3)c2c(=O)n1N | 3.36% (inactive) |
| CC1(C(=O)NCc2ccc3c(c2)OCO3)CCN1C(=O)Cc1cccs1 (configuration not stated) | -1.89% (inactive) |
| Cc1ccc(-c2nnc(-n3nnc4ccccc43)c3ccccc23)cc1 | 6.18% (inactive) |
| COC(=O)c1ccc(COc2ccc(/C=C/C(=O)c3ccc(OC)c(CSCC(=O)O)c3)cc2OC)cc1 | -5.11% (inactive) |
| CC1CC(C)(C)n2c(O)c(N=NC(N)=S)c3cccc1c32 (configuration not stated) | 29.2% (inactive) |
| CS/C(=C\C(=O)c1ccco1)Nc1ccccc1Cl | -49.5% (inactive) |
| COc1ccc(OC)c(NC(=O)CN(C)CCOc2ccc(Br)cc2)c1 | 7.53% (inactive) |
| Cc1ccc(C(=O)N2CC(=O)Nc3ccc(F)cc3C2c2ccc(F)cc2)cc1 (configuration not stated) | 17.9% (inactive) |
| OC(c1ccc(Cl)c(F)c1)c1ncc(-c2ccccc2Cl)[nH]1 (configuration not stated) | 17.5% (inactive) |
| CC(C)[C@@H]1NC(=O)c2cc([N+](=O)[O-])cc(I)c2NCCC[C@@H](C(=O)NC(CC(=O)O)C(N)=O)NC(=O)[C@H](CO)NC1=O (some centres not stated) | 95.8% (active) |
| COc1ccc(CCCNC(=O)C2Cc3c(-c4cccc(C(N)=O)c4)ccnc3O2)cc1 (configuration not stated) | 14.7% (inactive) |
| CN1CCN(C(=O)c2ccc(-c3cc4nc(NCc5cccnc5)n(C)c(=O)c4s3)cc2)CC1 | -4.53% (inactive) |
| CCCCC(=O)N/N=C(\C)CC(=O)Nc1cc(Cl)ccc1OC | 93.5% (active) |

| Compound | inhibition |
| --- | --- |
| COc1ccc(OC)c(NC(=O)N[C@H](Cc2ccccc2)C(=O)NN)c1 | 9.08% (inactive) |
| O=C1NC[C@H](Cc2ccc(O)cc2)N(C[C@H]2CCCN2C[C@H](Cc2ccccc2)N2C[C@H](Cc3ccccc3)N(CCc3ccccc3)C(=O)C2=O)C1=O | -4.33% (inactive) |
| O=C(CC(O)(C(F)(F)F)C(F)(F)F)Nc1ccc(Cl)c(Cl)c1 | 69.9% (active) |
| CCc1nc2c(OCC(N)=O)cccn2c1N(C)C(=O)c1ccc(OC)cc1 | -3.72% (inactive) |
| C=CCn1c(C)cc(C2=NNC(=NCC)SC2)c1C | 106% (active) |
| CCOC(=O)c1cn(CC)c2cc(F)c(F)cc2c1=O | -7.48% (inactive) |
| CC(C)CN(C(=O)COC(=O)c1ccc(Cl)c(N)c1)c1c(N)n(Cc2ccccc2)c(=O)[nH]c1=O | -4.65% (inactive) |
| Brc1ccc(Nc2c3c(nc4ncnn24)CCC3)cc1 | 22.3% (inactive) |
| O=C(Nc1ccc(Cl)cc1)C1Cc2c(-c3ccc4c(c3)OCO4)ccnc2O1 (configuration not stated) | 29% (inactive) |
| Clc1ccc2nc(-c3ccccc3)nc(C(Cl)Cl)c2c1 | 107% (active) |
| CN(CCO)Cc1csc2ccc(Br)cc12 | 13.7% (inactive) |
| COc1cccc(-c2cc(NC(C)=O)c3ncc(-c4cccc(C(C)=O)c4)n3c2)c1 | -9.41% (inactive) |
| CC[C@H]1CN2CCc3cc(OC)c(OC)cc3[C@@H]2C[C@@H]1C[C@H]1NCCc2cc(OC)c(OC)cc21 | 95% (active) |
| Nc1nc2cc(Cl)ccc2n1N | -1.93% (inactive) |
| Cc1ccc2nc(-c3ccccc3)c(CC3CCCCC3)n2c1 | -146% (inactive) |
| O=C(COc1ccc(-n2cnnn2)cc1)Nc1ccccc1Cl | -1.45% (inactive) |
| CCN1/C(=C\c2ccc3ccccc3[n+]2CC)Sc2cc(C)ccc21 | 95.8% (active) |
| Cc1nnc(SCC(=O)N2c3ccccc3C(C)(c3ccc(Cl)cc3)CC2(C)C)s1 (configuration not stated) | 51.1% (active) |
| Nc1nonc1-n1nnc(C(=O)N/N=C\c2ccncc2)c1CN1CCCCC1 | 23.4% (inactive) |
| CCn1c(CC(=O)Nc2ccc(C)cc2)nnc1SCC(=O)Nc1nc(C)cs1 | -10.4% (inactive) |
| CN(C)CC(O)COc1ccc(C(C)(C)c2ccc(OCC(O)CN(C)C)cc2)cc1 (configuration not stated) | 77.5% (active) |
| CCCCNc1c(-c2cccc(Sc3ccc(OC)cc3)c2)nc2ccccn12 | 92.9% (active) |

| Compound | inhibition |
| --- | --- |
| NC(N)=N/N=C/c1ccc(OCc2ccc(Cl)cc2Cl)cc1 | 99.3% (active) |
| O=S1(=O)CCN(C2CCCCCCCCCCC2)CC1 | 0.61% (inactive) |
| CNC(=O)c1cccc2nc3ccccc3nc12 | 6.22% (inactive) |
| CCc1nc2ccc(C(=O)N(C)CCN(C)C)cn2c1N(CC)CCOC | -8.52% (inactive) |
| CC(C)Cn1c(N)c(C(=O)COC(=O)C2CCCN2C(=O)c2cccs2)c(=O)n(C)c1=O (configuration not stated) | 8.57% (inactive) |
| OC(c1ccccc1)c1nc(/C=C/c2ccc(C(F)(F)F)cc2)cs1 (configuration not stated) | 3.42% (inactive) |
| Cc1ccc(CNC(=O)c2cccnc2Cl)cc1 | -0.53% (inactive) |
| CCOC(=O)C1CCCN(C(=O)c2ccc(N(C)C)cc2)CC1 (configuration not stated) | -7.67% (inactive) |
| CC(C)Oc1cc(F)ccc1-c1cc(C(=O)Nc2ccc(F)cc2)[nH]n1 | -30.2% (inactive) |
| CC1=C(C(=O)N2CCOCC2)CC(CC(=O)NCc2cccs2)C(=O)N1CCCN1CCCC1=O (configuration not stated) | 0.54% (inactive) |
| CC1=C(C(=O)N(C(C)C)C(C)C)CC(CC(=O)NCC2CCCCC2)C(=O)N1Cc1ccccc1 (configuration not stated) | 11.2% (inactive) |
| CCN1CCN(CCNC(=O)c2ccc3c(c2)NC(=O)/C(=C\c2cccc(Cl)c2)S3)CC1 | 99.5% (active) |
| CCc1nc2c(OCc3cccc(OC)c3)cccn2c1N(C)C(=O)C(C)C | 17.8% (inactive) |
| Cn1c2ccccc2c(=O)c2c(=O)n(Cc3ccco3)c(COc3ccccc3)nc21 | 50.5% (active) |
| O=C(NCCCO)c1cc2c([nH]c3ccccc32)c(-c2ccc(F)cc2)n1 | 23.9% (inactive) |
| CN(C)CCNC(=O)/C(=C/c1cccc([N+](=O)[O-])c1)NC(=O)c1ccccc1 | 7.34% (inactive) |
| CC1(C(=O)NS(=O)(=O)c2ccccc2Cl)CCN1C(=O)c1cccc(F)c1 (configuration not stated) | -6.7% (inactive) |
| COc1cccc(C(NC(C)=O)c2nc(-c3ccccc3OC)cs2)c1 (configuration not stated) | -8.65% (inactive) |
| CN[C@H]1C[C@H]2c3cc(Oc4ccccc4C)ccc3CCN2C(=O)[C@H]1[C@H](C)O | -28.3% (inactive) |
| CC(CC(=O)O)C(=O)c1ccc(Cl)c([N+](=O)[O-])c1 (configuration not stated) | 1.7% (inactive) |
| CCNC(=O)C1CCCN(C(=O)c2ccc(OC)cc2OC)CC1 (configuration not stated) | -2.59% (inactive) |
